Test results taken from the supplement of paper PMC12636033.
± gives the standard deviation of the averaged measurements. The full ranking holds about 33,000 sequences; the median of “E-score (rank enrichment, -0.5 to 0.5)” is about -0.0043, and the highest 2% start at about 0.24. The full list was thinned out, with the highest values kept by preference.

System: 2Sp-muMax20 (muMax20 with two 2,6-bis(methyl)pyridine Cys staples)
Assay: PBM 8-mer E-score (E-score (rank enrichment, -0.5 to 0.5)); higher = stronger preferential binding
Method: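 Protein binding microarray (universal PBM chip covering all 10-mers in fixed probe flanks) with chemically synthesized human Max(13-93) bHLH-LZ analogs (not full-length Max) bearing noncanonical residues (hArg, Tha, Aib, Nle at 65) and aromatic Cys staples. Read-out per 8-mer (and its reverse complement): E-score (rank-based enrichment, -0.5 to 0.5) and Z-score of median probe intensity.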

| Sequence | PBM 8-mer E-score |
| --- | --- |
| TATGTACA | 0.25 ± 0.028 |
| GGCTCAGA | -0.204 ± 0.025 |
| GCCATGTA | 0.0368 ± 0.0029 |
| AATCAGCT | 0.279 ± 0.013 |
| ATGGGGCA | 0.11 ± 0.12 |
| GTATATCA | 0.0652 ± 0.016 |
| AACACACG | 0.0266 ± 0.031 |
| CAATAAAC | 0.137 ± 0.053 |
| TATCAGGA | 0.0871 ± 0.048 |
| AGGTGCGC | -0.139 ± 0.056 |
| CTATCCTC | 0.0112 ± 0.011 |
| TTAGGAAA | -0.00284 ± 0.012 |
| GTGGGCCA | -0.0973 ± 0.051 |
| ACCCGCCC | 0.3697 ± 0.0017 |
| CAAATGGC | -0.0435 ± 0.002 |
| ACACAATG | 0.122 ± 0.025 |
| AATGGGTC | -0.00791 ± 0.0086 |
| GCACATCC | 0.0732 ± 0.072 |
| AAAATTAT | 0.252 ± 0.027 |
| ATTGTAGG | 0.163 ± 0.04 |
| AAAAGGTG | -0.103 ± 0.028 |
| ATATTAGA | 0.235 ± 0.012 |
| CTAGTATA | 0.219 ± 0.023 |
| GAAATCAA | 0.0712 ± 0.019 |
| TAGCCCAA | 0.0851 ± 0.013 |

| Sequence | PBM 8-mer E-score |
| --- | --- |
| AGTATCAG | 0.0699 ± 0.071 |
| GAATGTGA | 0.00134 ± 0.14 |
| CAAACATG | 0.157 ± 0.079 |
| ATCCCCAA | 0.274 ± 0.036 |
| CCGATAAG | -0.181 ± 0.034 |
| TGGATACA | 0.213 ± 0.13 |
| GTTCTCTA | -0.185 ± 0.098 |
| AAACTTAT | 0.203 ± 0.022 |
| CATGCTGA | 0.235 ± 0.031 |
| CATGGGGA | 0.124 ± 0.043 |
| AACGTTGG | -0.0574 ± 0.07 |
| CCTCCCCA | 0.31 ± 0.028 |
| CAATATTC | 0.0714 ± 0.068 |
| ACATATAA | 0.333 ± 0.0052 |
| GATTGGGC | -0.0399 ± 0.037 |
| AGCATTAT | 0.266 ± 0.05 |
| GACGCGAC | -0.108 ± 0.084 |
| GCCTCAAC | 0.0347 ± 0.072 |
| CGCACGCG | 0.178 ± 0.032 |
| ACTTCCGG | -0.229 ± 0.1 |
| ATGGGGAA | 0.266 ± 0.018 |
| ATAGCATA | 0.204 ± 0.038 |
| ATAATTTA | 0.284 ± 0.12 |
| ACCACATC | -0.0798 ± 0.011 |
| CTCTTCCA | -0.0254 ± 0.029 |

| Sequence | PBM 8-mer E-score |
| --- | --- |
| AAGTGGGG | 0.1713 ± 0.001 |
| AAAATCAG | 0.0292 ± 0.03 |
| CCCCTCCC | 0.311 ± 0.014 |
| AGAATGCA | 0.0925 ± 0.055 |
| TCACCCCA | 0.276 ± 0.021 |
| TTACGTAA | 0.2354 ± 0.0003 |
| GGGTGCAC | -0.0471 ± 0.01 |
| ACAATAAT | 0.275 ± 0.043 |
| ATAAGGAC | 0.0211 ± 0.092 |
| CACGCCCG | 0.0249 ± 0.038 |
| ACTGGCTC | -0.126 ± 0.031 |
| TGAACGAA | 0.0338 ± 0.048 |
| GGCATGCA | 0.0431 ± 0.062 |
| CAACTAGC | 0.0239 ± 0.018 |
| CTACCCAA | 0.0921 ± 0.061 |
| CACGCTCA | 0.0559 ± 0.045 |
| AATATTAC | 0.294 ± 0.0036 |
| AAGACTAA | 0.0726 ± 0.081 |
| ACTGCCAA | 0.0746 ± 0.053 |
| CATGGCTA | 0.245 ± 0.055 |
| AATAAAAT | 0.103 ± 0.12 |
| ACCGAGCT | -0.158 ± 0.00061 |
| CCATAATC | 0.159 ± 0.019 |
| GCGCAAAC | 0.11 ± 0.026 |
| AGGCCCGA | -0.161 ± 0.0046 |

| Sequence | PBM 8-mer E-score |
| --- | --- |
| ATGTTTTA | 0.0882 ± 0.015 |
| CATTTATA | 0.141 ± 0.023 |
| ATGCGATC | 0.00891 ± 0.016 |
| ACATGTGA | 0.312 ± 0.0028 |
| CTATATGC | 0.159 ± 0.037 |
| ATACAGCA | 0.2373 ± 0.0021 |
| AGGGCGAA | -0.00371 ± 0.021 |
| GTTAATGA | 0.181 ± 0.1 |
| CATCTAGC | 0.114 ± 0.045 |
| CCGTTACA | 0.0269 ± 0.097 |
| ATATATTA | 0.264 ± 0.012 |
| ACTATACA | 0.236 ± 0.052 |
| AGCGCTAA | -0.0615 ± 0.022 |
| CCATATAA | 0.0911 ± 0.065 |
| CTGCAATA | 0.0295 ± 0.0051 |
| AACGTGAG | 0.0157 ± 0.023 |
| ACTCGGGC | -0.209 ± 0.095 |
| CACACGTC | -0.0411 ± 0.069 |
| AGTAATTA | 0.256 ± 0.051 |
| ACCCTCCT | -0.0498 ± 0.0072 |
| CGCGTGTA | 0.238 ± 0.04 |
| AGAGATCC | -0.0549 ± 0.05 |
| AATTATCA | 0.198 ± 0.045 |
| TAACGTGA | 0.093 ± 0.036 |
| GACATCTC | -0.202 ± 0.052 |

| Sequence | PBM 8-mer E-score |
| --- | --- |
| CCCGTGTC | -0.204 ± 0.024 |
| TCTTATAA | 0.193 ± 0.04 |
| ACCATTCT | 0.0547 ± 0.046 |
| GGTGTGTA | 0.0384 ± 0.034 |
| GATTATAA | 0.154 ± 0.034 |
| CCCGTGCG | -0.119 ± 0.06 |
| ACCGATCA | -0.0856 ± 0.019 |
| ACATACGC | 0.0353 ± 0.028 |
| ACATGTGC | 0.283 ± 0.052 |
| ATATGATA | 0.2602 ± 0.0017 |
| AAACAATA | 0.101 ± 0.046 |
| GACGGAAA | 0.0756 ± 0.07 |
| ATATCATG | 0.147 ± 0.035 |
| CTCCTACA | 0.0705 ± 0.028 |
| AGACCGTG | -0.2708 ± 0.0017 |
| CTCTAGTA | 0.125 ± 0.045 |
| CGATATAC | 0.0494 ± 0.11 |
| GTGTAATA | 0.162 ± 0.042 |
| AAAATCAA | -0.044 ± 0.037 |
| CACGGCGC | -0.0163 ± 0.17 |
| ATTTGGGG | 0.253 ± 0.052 |
| AACGGTCC | -0.298 ± 0.1 |
| AACGTGGA | 0.0553 ± 0.0092 |
| ATAATGTA | 0.261 ± 0.054 |
| GGACTATA | 0.129 ± 0.085 |

| Sequence | PBM 8-mer E-score |
| --- | --- |
| AATGATAT | 0.241 ± 0.01 |
| ATATTAAA | 0.2641 ± 0.001 |
| TAAATTGA | 0.123 ± 0.068 |
| CACATTAC | 0.2476 ± 0.0022 |
| CTATGGAG | 0.0519 ± 0.034 |
| TCCGGCAA | -0.207 ± 0.0021 |
| CTTCGAGA | -0.0158 ± 0.028 |
| CTTACCAC | 0.0166 ± 0.11 |
| AGCGCCAC | -0.0643 ± 0.017 |
| AACACACT | 0.249 ± 0.0053 |
| AGCATTAA | 0.209 ± 0.0096 |
| CTATTTCA | 0.126 ± 0.099 |
| CCATAGTA | 0.144 ± 0.0076 |
| TATCCCGA | -0.0363 ± 0.017 |
| AGATACCA | 0.171 ± 0.03 |
| AAACGGTG | -0.0442 ± 0.0089 |
| AGTAGGGA | 0.0183 ± 0.02 |
| AACACATA | 0.257 ± 0.046 |
| CCCGTGGC | -0.328 ± 0.013 |
| CATCGTGA | -0.256 ± 0.15 |
| AACCCTTC | 0.0889 ± 0.037 |
| TATCCCCA | 0.239 ± 0.014 |
| ATATTCAA | 0.157 ± 0.012 |
| ATGGGGAC | 0.0501 ± 0.13 |
| CAACCTCC | -0.00017 ± 0.065 |

| Sequence | PBM 8-mer E-score |
| --- | --- |
| TATAGAGA | -0.0265 ± 0.04 |
| ACATAGAC | 0.115 ± 0.034 |
| ATCCTCTA | -0.0199 ± 0.026 |
| CCGCCCCG | 0.22 ± 0.037 |
| ATTGTCTG | 0.0837 ± 0.039 |
| AATCGCAG | 0.142 ± 0.046 |
| GAGCTCAC | 0.0534 ± 0.12 |
| ATGTAGAA | 0.246 ± 0.053 |
| AATATTAA | 0.33 ± 0.029 |
| ATCCTGTG | -0.0686 ± 0.032 |
| CTATGGGC | -0.0549 ± 0.074 |
| ACGCACGC | 0.157 ± 0.12 |
| CTCGCCGC | -0.0225 ± 0.15 |
| AATCCCGG | -0.104 ± 0.0059 |
| AAGGCTAA | 0.0957 ± 0.095 |
| AAAACGGC | 0.295 ± 0.024 |
| ATTTTATG | 0.0502 ± 0.14 |
| GTTATAAC | 0.16 ± 0.047 |
| AGCATGAG | 0.121 ± 0.064 |
| CATCCCCA | 0.145 ± 0.0068 |
| GCCAAACC | -0.0278 ± 0.14 |
| TGTATACA | 0.315 ± 0.067 |
| TGCTTACA | 0.114 ± 0.016 |
